Bioassay records as filed in PubChem BioAssay.
NPC1 promoter act: activators of NPC1 promoter; Potency, µM (doses to about 9.22 µM), for inactives: at the highest dose activation, hits mostly activators; Huh7 NPC1 promoter luciferase reporter, 24 h; 2.4% of 320,000 active; note: % of control where 0% means no effect; nearly all actives have a fitted effect of over 60% in size
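Luminescence read-out of NPC1 promoter-driven luciferase in stably transfected Huh7 cells; compounds delivered in DMSO and left 24 h at 37C, 5% CO2, qHTS titration format.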
ELG1 DNA repair: blocks ELG1-dependent DNA repair in HEK293T cells; HEK293T ELG1-luciferase reporter, luminescence, 16 h; DNA damage induced by 5-fluorouridine; Potency, µM (titrated, usually from 46.1 µM), without a hit: at the top dose activity change, negative = inhibition, actives largely listed as inhibitors; 2.3% of 330,000 active; note: % is set by controls: 0 for no effect and ±100 for the full control effect; nearly all actives have a fitted effect of over 55% in size
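5-Fluorouridine DNA damage + compound/DMSO, 2,000 cells/well, 16 h, 37 °C/5% CO2. ONE-Glo, 30 min RT, luminescence. Readout = decrease in reporter signal.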
Rab9 promoter act: Rab9 promoter activation. 2.8% of 320,000 active. Potency, µM (highest dose often 9.22 µM), without a hit: top-dose activation, negative = inhibition, usual class: activators. AID 485297. Huh7 Rab9 promoter-luciferase reporter, luminescence, 24 h; note: % of control where 0% means no effect; nearly all actives have a fitted effect of over 60% in size
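Stable Rab9-luc Huh7, 1500 cells/well, 2 h settle; cmpd in DMSO, 24 h, 37 °C/5% CO2; luciferase reagent 10 min RT; luminescence.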
ELG1 genotox: induces genotoxicity in HEK293T cells with luciferase-tagged ELG1. HEK293T ELG1-luciferase reporter, luminescence, 16 h. Potency, µM (top dose mostly 46 µM), for inactives: at the highest dose activity change, positive = activation, hits mostly activators. 1.3% of 330,000 active; note: % of control where 0% means no effect; nearly all actives have a fitted effect of over 60% in size
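DMSO vehicle served as control against compound-treated ELG1-luciferase HEK293T cells; exposure lasted 16 hr at 37 °C and 5% CO2, followed by ONE-Glo luminescence detection after 30 min.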
SMN2 splice up: SMN2 splice variant enhancement. Potency, µM (series often up to 46.1 µM), for inactives: at the highest dose activity change, positive = activation, most hits filed as activators. AID 1458. 2.8% of 210,000 active. HEK293 SMN2-luciferase splicing reporter, luminescence, 30-36 h; note: % of control where 0% means no effect; nearly all actives have a fitted effect of over 55% in size
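qHTS luciferase splicing reporter: luminescence rises when SMN2 exon 7 is included in transfected HEK293 cells. Compound exposure lasted 30-36 h at 37C, with 4.5 mM final sodium butyrate as control, followed by a ONE-Glo read.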
FLuc modulator: inhibits or activates purified firefly luciferase, miR-21 counter-screen; P08659; purified FLuc, Km substrates, luminescence inhibition; Potency, µM (top dose mostly 57.5 µM), inactives show at the highest dose activity change, negative = inhibition, most hits filed as inhibitors; 6.9% of 360,000 active; AID 588342;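 note: plate controls were vehicle for no effect and reference inhibitor for full effect; nearly all actives have a fitted effect of over 55% in size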
Target sequence (P08659 whole entry, looked up): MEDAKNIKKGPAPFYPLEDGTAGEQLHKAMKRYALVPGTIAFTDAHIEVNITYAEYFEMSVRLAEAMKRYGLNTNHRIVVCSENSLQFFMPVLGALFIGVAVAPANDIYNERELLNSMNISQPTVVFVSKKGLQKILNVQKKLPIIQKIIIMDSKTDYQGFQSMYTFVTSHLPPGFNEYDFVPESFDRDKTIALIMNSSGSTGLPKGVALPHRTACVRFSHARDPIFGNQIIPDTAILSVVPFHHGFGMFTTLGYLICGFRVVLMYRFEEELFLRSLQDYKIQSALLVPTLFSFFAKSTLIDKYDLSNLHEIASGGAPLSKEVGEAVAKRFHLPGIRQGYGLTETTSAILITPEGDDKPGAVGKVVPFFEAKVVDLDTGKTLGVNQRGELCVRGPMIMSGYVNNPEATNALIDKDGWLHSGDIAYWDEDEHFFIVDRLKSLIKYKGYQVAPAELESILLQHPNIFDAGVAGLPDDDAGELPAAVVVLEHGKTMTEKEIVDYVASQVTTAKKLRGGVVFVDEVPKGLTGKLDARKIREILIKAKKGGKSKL
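Purified P. pyralis luciferase, 10 nM final, with Km-level 10 uM D-luciferin and 10 uM ATP in 50 mM Tris acetate pH 7.5, 10 mM Mg acetate, 0.01% Tween-20, 0.05% BSA; 6-point qHTS titration about 60 µM downward; luminescence read.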
Numbers without * were called inactive; u = inconclusive; x = no result given; [ ] = another dose, or the depositor's remark. The list is not random: actives were taken first. Their share in the collection is about 9.2%. Calls come from the whole dose curve; as a rule, active = well fitted curve in the direction sought with a large enough effect; inconclusive = small, poorly fitted or top-dose-only effect, or another doubt; inactive = no such curve, though single readings can be large; an effect the other way counts as inactive or inconclusive. Potency is the fitted concentration of half-maximal effect.

SMILES	NPC1 promoter act	ELG1 DNA repair	Rab9 promoter act	ELG1 genotox	SMN2 splice up	FLuc modulator
Cc1nc(/C=C/c2ccccc2)cc(/C=C/c2ccccc2)n1	1%	18%	2%	u	24%	19µM*
CCc1ccc(S(=O)(=O)Nc2ccc(Br)cn2)cc1	-3%	0%	1%	0%	x	1%
CCCOc1ccc(Nc2cc(C)nc(C)n2)cc1	x	x	x	x	x	3%
CC(C)c1nnc(NC(=O)c2cccs2)s1	2.8µM*	u	2.5µM*	4.1µM*	14µM*	13µM*
Cc1ccc(NC(=O)n2ncc3c(C)cccc32)cc1F	u	u	0.79µM*	u	x	1.5µM*
CCCC1(C)Nc2ccccc2-c2nc3ccccc3n21 (centres undefined)	23%	u	u	18%	-5%	19µM*
CC(=O)Nc1ccc2nc3ccccc3nc2c1	2.8µM*	u	4µM*	21µM*	x	19µM*
O=C(COc1ccccc1)NCC(=O)Nc1cccc2ccccc12	0%	9%	-9%	2%	6%	-2%
COc1cc(C(=O)NCCNc2nc3cc(C)ccc3cc2C#N)cc(OC)c1OC	-2%	u	-3%	-4%	x	0%
COc1ccc(-c2ccc(SCC(=O)Nc3cc(C)on3)nn2)cc1OC	11%	0%	u	1%	x	-8%[2.3 µM]
COc1cc(O)c2c(=O)c(O)c(-c3ccc(O)c(O)c3)oc2c1	x	x	x	x	-3%	x
Cc1sc2c(c1C)C(=O)/C(=C\Nc1ccccn1)S(=O)(=O)N2C	1%	4%	-5%	-5%	x	-1%
O=C(COC(=O)c1cc(=O)[nH]c2ccccc12)c1cccs1	-2%	3%	-7%	-2%	x	12µM*
CS(=O)(=O)c1ccc2nc(NC(=O)Nc3ccccc3F)sc2c1	0.32µM*	u	1.1µM*	u	x	0.54µM*
COc1ccccc1N1CCN(/N=C/c2cccc(O)c2)CC1	19%	u	u	u	6%	13µM*
Cc1cccc(N(C(=O)CNC(=O)c2ccco2)C(C(=O)NC2CCCC2)c2cccnc2)c1C (centres undefined)	-11%	5%	0%	10%	x	0%
COc1cccc(NC(=O)c2nc(SC)ncc2Cl)c1	4%	1%	1%	-4%	x	3%
CSc1cccc(-n2nnc(-c3nsc(NC(=O)c4cccs4)n3)c2C)c1	x	x	x	x	x	2.7µM*
Cc1ccc(NC(=O)c2ccc3c(c2)N(CC(=O)N2CCCCC2)C(=O)C(C)(C)O3)cc1	-2%	13µM*	0%	-2%	28%	1%
O=C(NC1CCCC1)c1cc2c(ccc3ccccc32)o1	1.4µM*	u	1µM*	4.6µM*	13µM*	6µM*
Cn1c(=O)n(C)c2cc(NC(=O)c3ccccc3NS(C)(=O)=O)ccc21	6%	u	6%	14%	x	27µM*
COc1ccc(Cl)cc1NS(=O)(=O)c1c(C)nc2scc(C)n2c1=O	x	x	x	x	9%	6%
O=C(O)Cc1ccc(NC(=O)c2cccc(NC(=O)c3ccco3)c2)cc1	-3%	6%	-2%	4%	x	17µM*
Cc1ccc(CS(=O)(=O)Cc2ccc(C(=O)NC3CCCCCC3)o2)cc1	-48%	18µM*	-1%	1%[9.26 µM]	x	-8%
Cc1cccc(Nc2ccc(NCc3ccccc3)nn2)c1	u	u	u	1%	19%	15µM*
SMILES	NPC1 promoter act	ELG1 DNA repair	Rab9 promoter act	ELG1 genotox	SMN2 splice up	FLuc modulator
Cc1ccc(OC(=O)c2cc(-c3ccc4c(c3)OCCO4)on2)c(C)c1	x	x	x	x	x	1.5µM*
OCC1(CCc2ccccc2)CCN(Cc2cc(F)ccc2-n2cccn2)CC1	-5%	11%	-9%	-3%	x	0%
Cc1cc(Cl)c(S(=O)(=O)N2CCN(c3ccccn3)CC2)cc1OCC(N)=O	-5%	u	-5%	-4%	x	1%
C=C(C(C)=O)C(O)/C=C/c1ccco1 (centres undefined)	x	x	x	x	5%	x
c1ccc(CN2CCN(CCCNc3ccc4nnc(-c5ccccc5)n4n3)CC2)cc1	-1%	18µM*	-5%	-11%	-6%	-3%
O=C(Nc1cccc(S(=O)(=O)C(F)F)c1)c1ccc(Cl)c(S(=O)(=O)N2CCOCC2)c1	-3%	7.3µM*	-9%	-10%	-60%	-1%
Cc1ccc2c(Cl)c(C(=O)Nc3cccnc3)sc2c1	2.8µM*	8.2µM*	4µM*	0%	u	1.9µM*
COc1ccc(OCC(=O)c2c(O)c3ccccc3oc2=O)cc1	0%	-11%	2%	9%	x	17µM*
CC1(C)Cc2c(sc3nc4n(c(=O)c23)CCC4)CO1	-1%	17%	18%	-1%	-10%	0%
COc1cc2nc(-c3ccccc3C)oc(=O)c2cc1OC	-1%	5%	-2%	-1%	x	u
CN(CC1CCCO1)S(=O)(=O)c1ccc(C(=O)Nc2ccc3c(c2)OCO3)cc1 (centres undefined)	-3%	12µM*	-9%	-4%	-28%	-7%
COC(=O)/C(=C1/Oc2cc(C)oc(=O)c2S1)C(F)(F)F	-14%	u	-3%	-8%	-133%	-2%
CCC(C(=O)NCc1ccccc1OC)n1nc(C)n2c(cc3sccc32)c1=O (centres undefined)	x	x	x	x	-6%	1%
COc1cc(/C=N/NC(=O)c2cccc([N+](=O)[O-])c2)cc(OC)c1O	-3%	17%	-4%	-1%	1%	-14%
O=C(COc1ccccc1F)NNC(=O)c1cccc(-n2cccc2)c1	0%	2%	-1%	-3%	x	-3%
Cc1ccc(S(=O)(=O)N[C@H](C(=O)OCn2nnc3ccccc3c2=O)C(C)C)cc1	0%	21µM*	-6%	-8%	-45%	1%
COCCn1c(C)cc(C(=O)CSc2nc3ccccc3c(=O)n2Cc2ccco2)c1C	3.2µM*	u	1.3µM*	u	7.1µM*	1.7µM*
COC(=O)c1c(-c2cccc3ccccc23)csc1NC(=O)Cc1ccc(OC)c(OC)c1	-5%	21µM*	-3%	-18%	-53%	0%
CC(=O)Nc1ccc(/C=N/Nc2nc3ccccc3s2)cc1	0.71µM*	u	0.45µM*	2.6µM*	x	0.95µM*
Cc1ccc2nc(-c3ccc(NC(=O)CSc4nccc(=O)[nH]4)cc3)sc2c1	1.4µM*	u	0.4µM*	u	8.9µM*	2.7µM*
COc1cccc(/C=C2\Oc3cc(OCC(=O)N4CCC[C@H]4C(=O)O)ccc3C2=O)c1	0%	27%	-3%	8%	x	2.7µM*
N#CCSc1nnc(COc2cccc3ccccc23)n1-c1ccccc1	-1%	21µM*	-6%	-10%	-55%	4%
CC(C)C[C@H](NC(=O)c1nc[nH]c1C(=O)NCc1ccc(CNC(=O)OC(C)(C)C)cc1)C(=O)OC(C)(C)C	-3%	u	0%	-7%	x	1%
CS(=O)(=O)Nc1ccc(-c2nc3ccccc3s2)cc1	x	x	x	x	x	1.1µM*
